Laboratory results taken from PubChem BioAssay (NCATS).
A number with no mark means an inactive call. Inconclusive results are not listed. Active and inactive are the calls of the source. Unless noted, calls follow the shape of the dose curve; as a rule, active = well fitted curve in either direction with a large enough effect (not every such curve was filed as active); inconclusive = small, poorly fitted or top-dose-only effect, or another doubt; inactive = flat fitted curve, though single readings scatter.

Assays:
[1] = biological target: Lysosomal acid glucosylceramidase (Homo sapiens) (UniProt P04062); test: Glucocerebrosidase-p2 (AID 348; in the data active = potency below about 10 µM; also: potency is read from the fitted curve at half-maximal effect); conditions: purified GBA, blue fluorogenic substrate, 40 min
Summary of the method: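 Normal human glucocerebrosidase (0.2 nM) with blue fluorogenic substrate (80 uM final) in citrate/phosphate pH 5.9 with 10mM sodium taurocholate, 0.01% tween-20; 40 min RT, NaOH/glycine stop; fluorescence Ex 365/Em 440; AC50 from a titration from 0.6 nM upwards.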

[2] = AP1 Signaling Pathway (AID 357); conditions: ME-180 AP-1-bla reporter, EGF-induced, beta-lactamase ratio, 5 h; at 7.69 µM (top of the series) unless noted; also: % is scaled to controls: 0 for no effect and ±100 for the full control effect
Summary of the method: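 AP-1-bla ME-180 cells with beta-lactamase reporter under AP-1 response element, stimulated with EC50 EGF; compounds titrated, 5 hours at 37 degrees Celsius. CCF4 read at 460/530 nm ratio; positive and negative modulators judged by AC50.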

[3] = NFAT Signaling Pathway (AID 444); conditions: Jurkat NFAT-bla M1, carbachol, beta-lactamase ratio, 5 h; at 7.69 µM (top of the series) unless noted;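 also: carbachol stimulus at about its EC50 of 1 µM final; % is scaled to controls: 0 for no effect and ±100 for the full control effect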
Summary of the method: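 Read-out: CCF4 FRET ratio (460 nm/530 nm) after 1 h RT dye loading, used for %activity and AC50 from titration series. Cells: Jurkat NFAT-β-lactamase/M1 line, treated with compound plus 1 uM carbachol for 5 h, 37 °C.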

[4] = Stat Signaling Pathway (AID 446); conditions: ME-180 (cervical carcinoma) SIE beta-lactamase reporter, IL-6 stimulated, 5 h; at 7.69 µM (top of the series) unless noted;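 also: ME-180 cervical cancer cells given 40 pM IL-6 alongside compound; SIE-controlled beta-lactamase reporter measured as 460/530 nm FRET emission ratio; % is scaled to controls: 0 for no effect and ±100 for the full control effect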
Summary of the method: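 Emission at 460 and 530 nm (excitation 405 nm) reports SIE-controlled beta-lactamase in ME-180 cells. Cells received compound with 40 pM IL-6 for 5 hrs at 37 C; data scaled between 300 pM IL-6 and 125 nM JAK-inhibitor controls.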

[5] = biological target: Glucocorticoid receptor (Homo sapiens) (UniProt P04150); test: GR-GFP Redistribution (AID 450;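 active = compounds whose dose series gives a full or clear partial fitted curve of increased nuclear translocation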; also: potency is read from the fitted curve at half-maximal effect); conditions: U2OS GR-GFP nuclear translocation, laser cytometry, 2 h
[6] = biological target: Mitogen-activated protein kinase 10 (Mus musculus) (UniProt Q61831); test: JNK3 AlphaScreen Assay (AID 530); conditions: JNK3 lysate, c-Jun phosphorylation; series mostly up to 11.4 µM;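 also: kinase came from lysate of stimulated human HepG2 cells; signal reports phosphorylation of biotinylated GST-cJun 1-79 at Ser73 with 10 µM ATP; % is scaled to controls: 0 for no effect and ±100 for the full control effect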
Summary of the method: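 Kinase buffer: 20 mM Tris-HCl pH 7.6, 10 mM MgCl2, 1 mM DTT, 0.1 mM Na3VO4, 0.01% Tween-20; ATP 10 uM. Substrate biotin-GST-cJun(1-79), enzyme from activated HepG2 lysates. Detection by Ser73 phospho-antibody AlphaScreen.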

[7] = biological target: 3',5'-cyclic-AMP phosphodiesterase 4B (Homo sapiens) (UniProt Q07343); test: qHTS Assay for Inhibitors of PDE-IV (AID 607; active = well fitted activation curve with a large enough effect in the main read-out, with a control signal flat, not every such curve was filed as active; also: % of control where 0% means no effect); conditions: HEK293 ACTOne CNG channel cells, membrane potential fluorescence; series mostly up to 22.9 µM
Summary of the method: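 The readout is membrane depolarisation from a cAMP-sensing CNG channel, detected with a potential dye at ex 535/em 590. Cells were HEK293-derived (endogenous PDE-IV) at 1000 cells/well, titrated up to 22.9 uM final.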

[8] = biological target: Cytochrome P450 2C9 (Homo sapiens) (UniProt P11712); test: qHTS Assay for Inhibitors and Substrates of Cytochrome P450 2C9 (AID 883; active = well fitted curve in the direction sought with a large enough effect; an effect the other way counts as inactive or inconclusive; also: potency is read from the fitted curve at half-maximal effect; nearly all actives have a fitted effect of over 60% in size); conditions: recombinant CYP2C9, luciferin-H luminescence, 60 min; series mostly up to 11.4 µM
Summary of the method: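 Turnover of Luciferin-H (100uM, KM) by 10nM human CYP2C9 was measured over 60 min at 37C with NADPH regeneration; inhibitors and some substrates reduce luminescence. Data normalized to sulphaphenazole 57uM.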

[9] = biological target: Cytochrome P450 3A4 (Homo sapiens) (UniProt P08684); test: qHTS Assay for Activators of Cytochrome P450 3A4 (AID 885; active = well fitted curve in the direction sought with a large enough effect; an effect the other way counts as inactive or inconclusive; also: nearly all actives have a fitted effect of over 65% in size); conditions: recombinant CYP3A4, Luciferin-PPXE luminescence, 60 min; series mostly up to 11.4 µM
Summary of the method: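 Activators are scored by enhanced luminescence from CYP3A4 conversion of luciferin-PPXE (25uM, equal to KM) to luciferin, after 60 min at RT with an NADPH-regenerating system.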

[10] = biological target: Glucocorticoid receptor (Homo sapiens) (UniProt P04150); test: GR-EFC Redistribution (AID 451; calls by dose curve; also: potency is read from the fitted curve at half-maximal effect); conditions: CHO-K1 GR-EFC translocation, beta-gal luminescence, 2 h
Summary of the method: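 Translocation of GR-ED fusion to nuclear EA restores b-gal, read by luminescence after 1 h room-temperature detection. Engineered CHO-K1 biosensor cells, 1,000/well, exposed 2 h at 37 C to titrations up to 46 uM final.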

[11] = biological target: Cytochrome P450 3A4 (Homo sapiens) (UniProt P08684); test: qHTS Assay for Inhibitors and Substrates of Cytochrome P450 3A4 (AID 884; active = well fitted curve in the direction sought with a large enough effect; an effect the other way counts as inactive or inconclusive; also: potency is read from the fitted curve at half-maximal effect; nearly all actives have a fitted effect of over 50% in size); conditions: recombinant CYP3A4, Luciferin-PPXE luminescence; series mostly up to 57.1 µM
Summary of the method: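 Luminescent readout of luciferin produced by CYP3A4 (20 nM) dealkylation of Luciferin-PPXE, 25 uM (its KM). NADPH-driven reaction ran 60 min at RT after 10 min compound preincubation; data scaled to 57 uM ketoconazole as 100% inhibition.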

[12] = Confirmation and Secondary Assay for Modulators of Hemoglobin Beta Chain Splicing at IVS2 654 locus (AID 910; active = well fitted curve in the direction sought with a large enough effect; an effect the other way counts as inactive or inconclusive;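 also: HeLa cells stably carrying EGFP split by mutant beta-globin IVS2-654 intron; per-well total GFP intensity by laser scanning cytometry after 2-day treatment; % of control where 0% means no effect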); conditions: HeLa EGFP-654 splicing reporter, GFP fluorescence, 48 h; series mostly up to 38.3 µM
Summary of the method: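 Readout: per-well total peak green fluorescence (488 nm ex, 500–520 nm em) from objects 5–250 µm, reflecting correct splicing of an EGFP-654 reporter. Compounds were applied for 2 days at 37 °C to overnight-plated HeLa EGFP-654 cells; controls were DMSO and 500 nM IVS2-654 PNA.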

[13] = Confirmation and Secondary Assay for Modulators of Hemoglobin Beta Chain Splicing at IVS2 705 locus (AID 930; active = well fitted curve in the direction sought with a large enough effect; an effect the other way counts as inactive or inconclusive;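 also: HeLa cells stably expressing the EGFP-705 splicing reporter; GFP fluorescence per well restored by corrected splicing of the IVS2-705 intron in EGFP; % of control where 0% means no effect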); conditions: HeLa EGFP-705 splicing reporter, GFP fluorescence, 48 h; series mostly up to 38.3 µM
Summary of the method: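 Secondary splice-site specificity test uses HeLa expressing CMV-driven EGFP interrupted by IVS2-705; cells were treated 2 days at 37C with 500 nM antisense PNA as positive control.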

[14] = biological target: Cytochrome P450 2C19 (Homo sapiens) (UniProt P33261); test: qHTS Assay for Inhibitors and Substrates of Cytochrome P450 2C19 (AID 899; active = well fitted curve in the direction sought with a large enough effect; an effect the other way counts as inactive or inconclusive; also: potency is read from the fitted curve at half-maximal effect; nearly all actives have a fitted effect of over 60% in size); conditions: recombinant CYP2C19, luciferin-H EGE luminescence; series mostly up to 11.4 µM
Summary of the method: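 Reactions contain 5nM enzyme, 10uM Luciferin-H EGE (KM) and 50mM KPO4; compound preincubates 10 min at 37C, NADPH regeneration starts turnover for 60 min. Luminescence after detection reagent gives activity.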

Cytochrome P450 2C9 (Homo sapiens), sequence (P11712 whole entry, looked up): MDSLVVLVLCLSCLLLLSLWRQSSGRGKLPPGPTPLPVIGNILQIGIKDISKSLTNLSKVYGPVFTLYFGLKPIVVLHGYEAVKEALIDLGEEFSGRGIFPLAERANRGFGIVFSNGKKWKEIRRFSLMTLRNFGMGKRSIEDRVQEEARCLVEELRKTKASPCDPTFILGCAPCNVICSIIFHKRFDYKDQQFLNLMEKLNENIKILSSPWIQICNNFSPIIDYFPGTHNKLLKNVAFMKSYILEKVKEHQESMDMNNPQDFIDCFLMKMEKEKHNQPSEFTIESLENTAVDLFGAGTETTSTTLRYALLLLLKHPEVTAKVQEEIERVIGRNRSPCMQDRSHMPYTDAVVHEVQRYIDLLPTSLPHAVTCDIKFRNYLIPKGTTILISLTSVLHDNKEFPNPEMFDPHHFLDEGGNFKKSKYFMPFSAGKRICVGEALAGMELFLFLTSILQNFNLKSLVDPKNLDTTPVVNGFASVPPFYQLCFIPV
Cytochrome P450 3A4 (Homo sapiens), sequence (P08684 whole entry, looked up): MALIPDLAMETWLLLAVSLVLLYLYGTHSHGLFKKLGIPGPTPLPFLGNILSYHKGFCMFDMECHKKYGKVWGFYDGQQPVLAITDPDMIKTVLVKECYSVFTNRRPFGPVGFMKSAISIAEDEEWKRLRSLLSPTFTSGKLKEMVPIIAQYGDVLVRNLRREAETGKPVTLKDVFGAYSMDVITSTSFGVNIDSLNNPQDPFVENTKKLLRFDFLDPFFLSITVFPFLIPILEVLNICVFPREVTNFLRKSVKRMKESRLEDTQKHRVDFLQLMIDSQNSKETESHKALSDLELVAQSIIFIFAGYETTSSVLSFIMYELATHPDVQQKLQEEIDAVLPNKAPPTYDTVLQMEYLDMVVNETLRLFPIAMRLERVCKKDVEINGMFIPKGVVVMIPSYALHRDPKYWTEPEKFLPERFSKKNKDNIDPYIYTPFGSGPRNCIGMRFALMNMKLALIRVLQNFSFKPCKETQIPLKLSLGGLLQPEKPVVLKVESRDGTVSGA
3',5'-cyclic-AMP phosphodiesterase 4B (Homo sapiens), sequence (Q07343 whole entry, looked up): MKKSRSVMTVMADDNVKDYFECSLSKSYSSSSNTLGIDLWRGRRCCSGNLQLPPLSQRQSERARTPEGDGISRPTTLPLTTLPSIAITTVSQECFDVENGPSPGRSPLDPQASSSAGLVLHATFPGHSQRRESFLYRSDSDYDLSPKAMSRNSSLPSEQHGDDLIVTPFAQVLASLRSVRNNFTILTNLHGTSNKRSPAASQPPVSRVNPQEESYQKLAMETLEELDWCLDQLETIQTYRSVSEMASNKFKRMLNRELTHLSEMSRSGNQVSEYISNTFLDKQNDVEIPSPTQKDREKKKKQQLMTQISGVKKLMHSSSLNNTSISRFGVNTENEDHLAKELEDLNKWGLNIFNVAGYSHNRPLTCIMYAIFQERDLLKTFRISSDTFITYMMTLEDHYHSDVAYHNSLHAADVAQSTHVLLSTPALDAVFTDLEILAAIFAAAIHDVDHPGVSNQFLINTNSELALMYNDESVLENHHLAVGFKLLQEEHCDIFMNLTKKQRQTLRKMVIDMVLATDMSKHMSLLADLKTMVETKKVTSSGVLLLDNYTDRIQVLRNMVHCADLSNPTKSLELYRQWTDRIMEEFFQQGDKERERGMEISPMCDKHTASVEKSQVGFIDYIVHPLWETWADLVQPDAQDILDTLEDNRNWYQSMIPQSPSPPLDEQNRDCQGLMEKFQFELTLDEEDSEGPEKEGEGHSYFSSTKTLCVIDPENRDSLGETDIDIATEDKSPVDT
Lysosomal acid glucosylceramidase (Homo sapiens), sequence (P04062 whole entry, looked up): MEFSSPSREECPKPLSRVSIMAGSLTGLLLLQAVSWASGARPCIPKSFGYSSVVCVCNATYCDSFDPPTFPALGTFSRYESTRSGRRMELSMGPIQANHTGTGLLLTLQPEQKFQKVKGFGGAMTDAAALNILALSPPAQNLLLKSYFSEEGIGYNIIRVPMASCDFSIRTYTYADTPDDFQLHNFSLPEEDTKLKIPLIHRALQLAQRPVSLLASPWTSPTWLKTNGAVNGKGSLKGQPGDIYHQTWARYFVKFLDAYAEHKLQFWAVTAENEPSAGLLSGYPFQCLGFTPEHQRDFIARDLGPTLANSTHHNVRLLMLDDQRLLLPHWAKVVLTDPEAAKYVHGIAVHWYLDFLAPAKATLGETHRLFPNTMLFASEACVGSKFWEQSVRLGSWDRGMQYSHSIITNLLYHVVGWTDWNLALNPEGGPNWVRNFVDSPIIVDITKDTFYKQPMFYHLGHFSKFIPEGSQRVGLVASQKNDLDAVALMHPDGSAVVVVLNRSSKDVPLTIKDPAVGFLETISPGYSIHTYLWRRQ
Glucocorticoid receptor (Homo sapiens), sequence (P04150 whole entry, looked up, the tested form may be a part): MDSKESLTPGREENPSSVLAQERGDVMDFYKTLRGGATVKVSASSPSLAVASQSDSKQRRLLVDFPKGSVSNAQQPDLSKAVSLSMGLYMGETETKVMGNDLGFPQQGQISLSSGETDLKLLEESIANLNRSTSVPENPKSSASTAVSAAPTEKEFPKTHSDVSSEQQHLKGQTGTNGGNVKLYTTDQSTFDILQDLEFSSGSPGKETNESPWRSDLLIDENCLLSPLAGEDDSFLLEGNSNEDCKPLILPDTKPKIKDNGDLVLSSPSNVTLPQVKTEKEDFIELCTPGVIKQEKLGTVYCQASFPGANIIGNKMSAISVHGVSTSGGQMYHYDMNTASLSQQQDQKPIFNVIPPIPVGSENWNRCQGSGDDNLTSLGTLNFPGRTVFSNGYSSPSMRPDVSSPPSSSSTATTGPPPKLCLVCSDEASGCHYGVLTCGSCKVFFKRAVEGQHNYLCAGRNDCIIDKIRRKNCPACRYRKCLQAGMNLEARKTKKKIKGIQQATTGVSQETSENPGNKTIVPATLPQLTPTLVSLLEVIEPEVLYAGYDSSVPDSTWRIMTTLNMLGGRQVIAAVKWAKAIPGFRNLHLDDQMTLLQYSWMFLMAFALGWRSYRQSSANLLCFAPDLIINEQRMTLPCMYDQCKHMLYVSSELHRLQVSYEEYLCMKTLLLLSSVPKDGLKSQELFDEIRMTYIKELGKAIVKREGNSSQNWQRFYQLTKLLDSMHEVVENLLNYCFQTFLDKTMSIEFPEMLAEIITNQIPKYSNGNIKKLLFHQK
Cytochrome P450 2C19 (Homo sapiens), sequence (P33261 whole entry, looked up): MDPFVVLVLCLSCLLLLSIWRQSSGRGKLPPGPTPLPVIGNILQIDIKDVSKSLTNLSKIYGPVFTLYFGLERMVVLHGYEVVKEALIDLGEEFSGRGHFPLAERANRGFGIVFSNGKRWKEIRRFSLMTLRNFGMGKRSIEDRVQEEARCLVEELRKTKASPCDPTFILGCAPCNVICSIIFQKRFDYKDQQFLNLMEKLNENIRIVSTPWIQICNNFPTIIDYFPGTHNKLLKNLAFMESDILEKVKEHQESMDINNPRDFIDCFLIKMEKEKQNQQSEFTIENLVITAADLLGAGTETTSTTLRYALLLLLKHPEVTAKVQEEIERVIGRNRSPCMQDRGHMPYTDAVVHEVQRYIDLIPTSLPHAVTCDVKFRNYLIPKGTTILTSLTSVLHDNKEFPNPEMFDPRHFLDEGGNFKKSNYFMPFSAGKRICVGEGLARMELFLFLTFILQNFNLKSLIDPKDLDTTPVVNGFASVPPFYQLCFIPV

Structure (SMILES)	Potency [1] [µM]	activity change, negative = inhibition [2] [%]	activity change, negative = inhibition [3] [%]	activity, negative = inhibition [4] [%]	Potency [5] [µM]	Potency [6]	Potency [7]	Potency [8]	Potency [9]	Potency [10] [µM]	Potency [11]	outcome [12]	outcome [13]	Potency [14]
C[C@@H]1CCCC(CC(=O)O)(CC(=O)O)C1	> 11.4	-2.04	-0.409	6.41	> 46	inactive	inactive	–	–	–	–	–	–	–
C[C@@H](C(=O)O)/C(=C/c1ccc2c(c1)OCO2)C(=O)O	> 11.4	-12.8	1.64	-5.22	> 46	inactive	inactive	2.51 µM (active)	inactive	–	–	–	–	–
Nc1nc(SCc2ccccc2Cl)cc(C(=O)O)n1	> 11.4	-13.8	1.52	4.58	> 46	inactive	inactive	–	–	–	–	–	–	–
COc1ccc([C@@H](C)c2cc3c(cc2O)OCO3)cc1	> 11.4	-11.5	-3.98	4.36	> 46	–	inactive	1.58 µM (active)	inactive	> 9.22	2.51 µM (active)	–	–	–
CC(C)[C@@H](C(=O)O)N1C(=O)c2ccccc2C1=O	> 11.4	-2.02	-8.21	2.83	> 46	–	inactive	–	–	> 9.22	–	–	–	–
S=c1nc(-c2nc(=S)[nH]c3c2CCCCCCCCCC3)c2c([nH]1)CCCCCCCCCC2	> 11.4	-8.81	15.1	9.8	> 46	inactive	inactive	–	–	–	–	–	–	–
CS(=O)(=O)Nc1cccc(-c2nc(NCc3cccnc3)c3ccccc3n2)c1	> 11.4	-19.8	23.6	-19.5	> 46	inactive	–	–	inactive	> 46	2 µM (active)	inactive	inactive	–
CN(C)Cc1cc(C(C)(C)C)cc(CNC2CCCCC2)c1O	> 11.4	-6.47	-20.6	7.16	> 46	inactive	inactive	–	–	–	–	–	–	–
Nc1nc(C(=O)O)c(N=Nc2ccccc2)c(=O)[nH]1	> 11.4	4.49	-22.9	7.24	> 46	–	inactive	–	–	> 9.22	–	–	–	–
C[C@@H](N)/C(N)=N/O	> 11.4	-1.61	6.7	5.63	> 46	inactive	inactive	–	–	–	–	–	–	–
CC1=C(/C=C\C(=O)O)C(C)(C)CCC1	> 11.4	4.18	11.9	0.469	> 46	–	inactive	–	–	> 9.22	–	–	–	–
O=C(O)CC(CC(=O)O)C(=O)O	> 11.4	-1.11	8.83	7.1	> 46	inactive	inactive	–	–	–	–	–	–	–
FC(F)(F)c1nc2nc(Cl)c(Cl)nc2n1CCCN1CCOCC1	> 11.4	9.81	-3.79	2.08	> 46	inactive	–	–	inactive	> 9.22	–	–	–	–
CC(=O)c1ccc(O)c(CN(C2CCCCC2)C2CCCCC2)c1O	> 11.4	-2.68	16	-1.55	> 46	–	inactive	–	–	> 9.22	–	–	–	–
CN1CCN(c2ccc3nc(-c4ccc5nc(-c6ccc(O)cc6)[nH]c5c4)[nH]c3c2)CC1	> 11.4	-22.4	-8.32	23.8	> 46	inactive	inactive	–	–	–	–	–	–	–
O=C(C[C@@H]1C=Cc2ccccc2N1C(=O)c1ccccc1)c1ccccc1	> 11.4	-6.74	-22.9	-9.68	> 46	inactive	–	2.51 µM (active)	inactive	> 9.22	3.98 µM (active)	–	–	0.501 µM (active)
